Experimental data published in PubChem BioAssay (EPA / NIEHS).
Records with an inconclusive call do not appear. The source made the active and inactive calls. The calls were made as follows: active = hit-call score of the fitted dose curve at least 0.9, where 1 is the maximum; inconclusive = response in the unintended direction; inactive = score below 0.9.

Assay: Tanguay_ZF_120hpf_OTIC_legacy: (Legacy) Oregon State University Tanguay Lab 120 Hour Post-fertilization zebrafish Assay for Otic Vesicle Malformation (AID 2283639)
Outline: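 Otic vesicle malformation is read as a yes/no morphology call at 120 hpf. Exposure is static at 28C with 0.64% (vol/vol) DMSO; embryos that die are excluded from non-mortality endpoints.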

SMILES | outcome | AC50
CCOP(=O)(NC(C)C)Oc1ccc(SC)c(C)c1 (stereo not given) | inactive | 
COc1cc(OC)nc(Sc2cccc(Cl)c2C(=O)O)n1 | inactive | 
CC(=NC#N)N(C)Cc1ccc(Cl)nc1 | inactive | 
CN(C)NC(=O)CCC(=O)O | inactive | 
FC(F)C(F)(F)OCC(Cn1cncn1)c1ccc(Cl)cc1Cl (stereo not given) |  | 47 µM (active)
CCc1cccc(C)c1N(C(=O)CCl)C(C)COC (stereo not given) | inactive | 
COP(=O)(OC)C(O)C(Cl)(Cl)Cl (stereo not given) | inactive | 
CC(C)N(C(=O)SCC(Cl)=C(Cl)Cl)C(C)C | inactive | 
CCCCOC(=O)c1ccccc1C(=O)O | inactive | 
CCC(=O)Nc1ccc(Cl)c(Cl)c1 | inactive | 
COc1cccc(C(=O)NN(C(=O)c2cc(C)cc(C)c2)C(C)(C)C)c1C | inactive | 
S=C1NCCN1 | inactive | 
CCOP(=S)(OCC)Oc1cc(C)nc(C(C)C)n1 | inactive | 
CCCCSP(=O)(SCCCC)SCCCC | inactive | 
CCOP(=S)(OCC)SCCSCC | inactive | 
C#CCC1=C(C)C(OC(=O)C2C(C=C(C)C)C2(C)C)CC1=O (stereo not given) | inactive | 

SMILES | outcome | AC50
CCOC(=O)CC(SP(=O)(OC)OC)C(=O)OCC (stereo not given) | inactive | 
CON=C(C(=O)OC)c1ccccc1CON=C(C)c1cccc(C(F)(F)F)c1 | inactive | 
CCOP(=S)(OCC)Oc1ccc([N+](=O)[O-])cc1 | inactive | 
Cc1cc(C2CC2)nc(Nc2ccccc2)n1 | inactive | 
C[Si](Cn1cncn1)(c1ccc(F)cc1)c1ccc(F)cc1 |  | 12.7 µM (active)
CCC(CC)Nc1c([N+](=O)[O-])cc(C)c(C)c1[N+](=O)[O-] | inactive | 
O=c1ccc(=O)[nH][nH]1 | inactive | 
CCCSP(=O)(OCC)Oc1ccc(Br)cc1Cl (stereo not given) | inactive | 
CNC(=O)ON=C(SC)C(=O)N(C)C | inactive | 
Nc1nc(N)nc(NC2CC2)n1 | inactive | 
CSC1=N[C@@](C)(c2ccccc2)C(=O)N1Nc1ccccc1 | inactive | 
CC[C@H](C)[C@H]1O[C@]2(C=C[C@@H]1C)C[C@@H]1C[C@@H](C/C=C(\C)[C@@H](O[C@H]3C[C@H](OC)[C@@H](O[C@H]4C[C@H](OC)[C@@H](NC)[C@H](C)O4)[C@H](C)O3)[C@@H](C)/C=C/C=C3\CO[C@@H]4[C@H](O)C(C)=C[C@@H](C(=O)O1)[C@]34O)O2 | inactive | 
N#CSCSC#N | inactive | 
COP(=O)(NC(C)=O)SC (stereo not given) | inactive | 
CCCOCC(=Nc1ccc(Cl)cc1C(F)(F)F)n1ccnc1 | inactive | 
C#CC(C)(C)NC(=O)c1cc(Cl)cc(Cl)c1 | inactive | 

Assay: Tanguay_ZF_120hpf_PE_legacy: (Legacy) Oregon State University Tanguay Lab 120 Hour Post-fertilization zebrafish Assay for Pericardial Edema (AID 2283640);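 as to AC50: potency for increased incidence of pericardial edema versus DMSO baseline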
Outline: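 Read-out is the presence or absence of pericardial edema at 120 hpf under brightfield, with gain of signal fitted against DMSO controls. Larvae (5D wild-type) were statically exposed at 28C with 0.64% final DMSO.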

SMILES | AC50 | outcome
CCOP(=O)(NC(C)C)Oc1ccc(SC)c(C)c1 (stereo not given) | 25.6 µM (active) | 
COc1cc(OC)nc(Sc2cccc(Cl)c2C(=O)O)n1 |  | inactive
CCOP(=S)(OCC)Oc1ccc2c(C)c(Cl)c(=O)oc2c1 |  | inactive
CN(C)NC(=O)CCC(=O)O |  | inactive
FC(F)C(F)(F)OCC(Cn1cncn1)c1ccc(Cl)cc1Cl (stereo not given) | 26.1 µM (active) | 
CCc1cccc(C)c1N(C(=O)CCl)C(C)COC (stereo not given) |  | inactive
COP(=O)(OC)C(O)C(Cl)(Cl)Cl (stereo not given) |  | inactive
CC(C)=CC1C(C(=O)OCN2C(=O)C3=C(CCCC3)C2=O)C1(C)C (stereo not given) |  | inactive
CC(C)N(C(=O)SCC(Cl)=C(Cl)Cl)C(C)C |  | inactive
CCCCOC(=O)c1ccccc1C(=O)O |  | inactive
CCC(=O)Nc1ccc(Cl)c(Cl)c1 |  | inactive
COc1cccc(C(=O)NN(C(=O)c2cc(C)cc(C)c2)C(C)(C)C)c1C |  | inactive
S=C1NCCN1 |  | inactive
CCOP(=S)(OCC)Oc1cc(C)nc(C(C)C)n1 |  | inactive
CCCCSP(=O)(SCCCC)SCCCC |  | inactive
CCOP(=S)(OCC)SCCSCC |  | inactive
C#CCC1=C(C)C(OC(=O)C2C(C=C(C)C)C2(C)C)CC1=O (stereo not given) |  | inactive

SMILES | AC50 | outcome
CCOC(=O)CC(SP(=O)(OC)OC)C(=O)OCC (stereo not given) |  | inactive
CON=C(C(=O)OC)c1ccccc1CON=C(C)c1cccc(C(F)(F)F)c1 | 8.26 µM (active) | 
CCOP(=S)(OCC)Oc1ccc([N+](=O)[O-])cc1 |  | inactive
Cc1cc(C2CC2)nc(Nc2ccccc2)n1 |  | inactive
C[Si](Cn1cncn1)(c1ccc(F)cc1)c1ccc(F)cc1 | 9.78 µM (active) | 
CCC(CC)Nc1c([N+](=O)[O-])cc(C)c(C)c1[N+](=O)[O-] |  | inactive
O=c1ccc(=O)[nH][nH]1 |  | inactive
CCCSP(=O)(OCC)Oc1ccc(Br)cc1Cl (stereo not given) |  | inactive
CC1(C(=O)Nc2ccc(O)c(Cl)c2Cl)CCCCC1 |  | inactive
CNC(=O)ON=C(SC)C(=O)N(C)C |  | inactive
CSC1=N[C@@](C)(c2ccccc2)C(=O)N1Nc1ccccc1 | 2.63 µM (active) | 
CC[C@H](C)[C@H]1O[C@]2(C=C[C@@H]1C)C[C@@H]1C[C@@H](C/C=C(\C)[C@@H](O[C@H]3C[C@H](OC)[C@@H](O[C@H]4C[C@H](OC)[C@@H](NC)[C@H](C)O4)[C@H](C)O3)[C@@H](C)/C=C/C=C3\CO[C@@H]4[C@H](O)C(C)=C[C@@H](C(=O)O1)[C@]34O)O2 |  | inactive
N#CSCSC#N |  | inactive
COP(=O)(NC(C)=O)SC (stereo not given) |  | inactive
CCCOCC(=Nc1ccc(Cl)cc1C(F)(F)F)n1ccnc1 |  | inactive
C#CC(C)(C)NC(=O)c1cc(Cl)cc(Cl)c1 |  | inactive
